Screen size: about 48,000 compounds; about 120 (0.25%) were called active. A call without a number means that no potency is given here. Not shown: some 4% with an inconclusive outcome. The call rests on the fitted dose curve; in most records, active means well fitted activation curve with a large enough effect; inconclusive means small, poorly fitted or top-dose-only effect, or another doubt; inactive means no such curve, though single readings can be large or run the other way. This excerpt belongs to a sample that is enriched for actives.
Potency means the concentration at half of the fitted maximal effect.

The assay can be described thus: Primary qHTS for Identification of Small Molecule Activators of Huntingtin-Antisense Promoter Activity. Further: nearly all actives have a fitted effect of over 55% in size. To be noted: HEK293 HTT-AS promoter firefly luciferase reporter, 24 h; series mostly up to 57.5 µM. From the text: Assay Provider: Russell L. Margolis M.D.
Department Neurology, Johns Hopkins University School of Medicine, Baltimore, MD
Huntington's Disease (HD) is a neurodegenerative disorder caused by a CAG repeat expansion in exon 1 of huntingtin (HTT). While there are currently no disease-modifying treatments for HD, recent efforts have focused on development of nucleotide-based therapeutics to lower HTT expression. As an alternative to siRNA or oligonucleotide methods, we hypothesized that suppression of HTT expression might be accomplished by small molecules that either (1) directly decrease HTT expression by suppressing HTT promoter activity or (2) indirectly decrease HTT expression by increasing the promoter activity of HTT-AS, the gene antisense to HTT that appears to inhibit expression of HTT.
We developed and employed a high throughput screen for modifiers of HTT and HTT-AS promoter activity using luminescent reporter HEK293 cells; of the 52,041 compounds tested, we identified 898 replicable hits. We used a rigorous stepwise approach to assess compound toxicity and the capacity of the compounds to specifically lower huntingtin protein in 5 different cell lines, including HEK293 cells, HD lymphoblastoid cells, mouse primary neurons, HD iPSCs differentiated into cortical-like neurons, and HD hESCs. We found no compounds which were able to lower huntingtin without lowering cell viability in all assays, though the potential efficacy of a few compounds at non-toxic doses could not be excluded.
SEQUENCE No. (1, 2, 3, etc.); […] (e.g., Cells, Incubation, Reagent, etc.); VALUE and DESCRIPTION.
1; Reagent; 4 uL; 2,500 Hek293 luciferase reporter cells per wells
3; Compound; 23 nL; Control inhibitor / compound library
5; Reagent; 2.5 uL; Firefly Luc reagent; Dual-Glo Luciferase Reporter Assay System (Promega)
6; Time; 10 min; room temperature incubation
7; Detection; Luminescence; FLuc
NOTES (numbers refer to sequence above)
1; High-throughput screening, measuring luminescence from a Hek293 luciferase reporter, was performed in 1,536 well white-walled tissue-culture treated plates. 2,500 cells were plated in 4 µL of Opti-MEM per well using a Multidrop Combi Reagent Dispenser (ThermoFisher).
2; Assay plates were cultured for 24 hours.
3; Control inhibitor (PTC124; final concentration of 50 uM) and compound library (at final concentrations of 460 nM - 57.5 uM) were added to the assay plate using the Kalypsis Pintool Robotic System equipped with 1536 pinheads.
4; Cells were then incubated for 24 hours at 37 degrees C prior to luminescence measurements.
5; In all cases, luminescence was measured using the Dual-Glo Luciferase Reporter Assay System (Promega) following the manufacturer's instructions.
6; Room temperature incubation.
7; Luminescence signal was obtained using the PerkinElmer ViewLux plate reader. Results were normalized to vehicle control (0% activity) and zero RLU (-100% activity).
For the compound `Cc1cccc(N2CCN(C(=O)CCn3c(=O)c4cccn4c4cccnc43)CC2C)c1` (configuration not stated), the activity change, positive = activation entry was “inactive”.

For `Cc1ccccc1Cn1nc(C)c(NC(=O)c2cc(-c3ccc(F)cc3)on2)c1C`, the activity change, positive = activation entry is “inactive”.

For `Cc1cc(C)cc(NC(=O)Cn2nc(N3CCN(c4ccccc4)CC3)ccc2=O)c1`, the activity change, positive = activation result was “inactive”.

For `Fc1ccc(CN2CCc3nc(Nc4ccccc4)ncc3C2)cc1F`, the activity change, positive = activation entry was “inactive”.

Consider `COc1cc(-c2cc3n(C)c(C)c(CCC(=O)Nc4ccc(F)cc4)c(=O)n3n2)cc(OC)c1OC`, for which the activity change, positive = activation entry was “inactive”.

As to `CC(=O)N1CCCc2cc(S(=O)(=O)N3CCC(C(=O)NCc4ccc(F)cc4)CC3)ccc21`, the activity change, positive = activation result was “inactive”.

Take `COC(=O)c1cc(NC(=O)CCS(=O)(=O)c2cc(Br)cc3c2N(C(=O)C2CC2)CC3)cc(C(=O)OC)c1`: the activity change, positive = activation entry is “inactive”.

Take `Cc1ccc(-c2noc(-c3nnn(-c4cccc(C(F)(F)F)c4)c3N)n2)cc1`: the activity change, positive = activation result is “inactive”.

Consider `O=C(NCc1ccccc1)C(=O)NCC(c1ccco1)S(=O)(=O)c1ccc(Cl)cc1` (configuration not stated), for which the activity change, positive = activation result is “inactive”.

With `CC1CCCCN1S(=O)(=O)c1ccc(F)c(C(=O)Nc2ccccc2C(F)(F)F)c1` (configuration not stated), the activity change, positive = activation result was “inactive”.

With `COc1ccccc1N1CCN(c2ncnc3onc(-c4ccc(F)cc4)c23)CC1`, the activity change, positive = activation result is “inactive”.

For the compound `O=C(c1ccc(Br)cc1)N(Cc1cccs1)c1ccc(F)cc1`, the activity change, positive = activation entry is “inactive”.

As to `Cc1ccc(C)c(Cn2c(C(=O)O)c(CNCc3cccs3)c3ccccc32)c1`, the activity change, positive = activation result was “inactive”.

`CCOC(=O)c1c(NC(=O)Cc2coc3ccc(CC)cc23)sc2c1CCC2`: the activity change, positive = activation entry is “inactive”.

As to `Cc1ccc(Cl)cc1N1CCN(C(=O)c2cn(C)c3ccc(S(=O)(=O)N(C)C4CCCCC4)cc3c2=O)CC1`, the activity change, positive = activation result was “inactive”.

As to `Cc1ccc(CN2C(=O)SC(Nc3ccccc3)C2=O)cc1` (configuration not stated), the activity change, positive = activation result is “inactive”.

For `CCCS(=O)(=O)Nc1cccc(-c2cn3ccsc3n2)c1`, the activity change, positive = activation result is “inactive”.

Turning to `COc1cc2ccccc2cc1C(=O)Nc1cccc(-c2nc3ccccc3o2)c1`, the activity change, positive = activation is 4.7% [at 11.5 µM, percent change from vehicle, -100% = no light] (inactive).

On to `CC(=O)c1ccc(S(=O)(=O)N2CCC(Oc3ccc(-n4cnnn4)cc3)CC2)cc1`, for which the activity change, positive = activation entry was “inactive”.

As to `COCCCNC(=O)c1ccc(NC(=O)c2nsc3ccccc23)cc1`, the activity change, positive = activation result was “inactive”.

Regarding `Cc1cccc(S(=O)(=O)c2cn(Cc3ccccc3)c3cc(N4CCOCC4)c(F)cc3c2=O)c1`, the activity change, positive = activation result is “inactive”.

Turning to `O=C(CSc1nc2c(c(=O)[nH]1)CN(Cc1ccc3c(c1)OCO3)CC2)Nc1cc(F)ccc1F`, the activity change, positive = activation entry is “inactive”.

On to `COc1ccc(Cn2c(=O)c3oc4ccccc4c3n(CC(=O)Nc3ccc(F)cc3F)c2=O)cc1`, for which the activity change, positive = activation entry is “inactive”.

As to `O=C(Nc1ccc(C(=O)OCc2cc(=O)n3nc(C4CC4)sc3n2)cc1)c1ccc(F)cc1`, the activity change, positive = activation result is “inactive”.

As to `COc1ccc(-c2nc3ccc(C(=O)NCc4ccc(C)cc4)cc3nc2-c2ccc(OC)cc2)cc1`, the activity change, positive = activation entry is “inactive”.

`CCOc1ccc(CNC(=O)c2ccc3c(c2)nnn3C2CCCC2)cc1`: the activity change, positive = activation result was “inactive”.

As to `CCCN1CN=C(NS(=O)(=O)c2ccc(NC(C)=O)cc2)NC1`, the activity change, positive = activation result is “inactive”.

In the case of `Cc1cccc(C(=O)N2CCc3cc(CNC(=O)Cc4ccc(F)cc4)ccc32)c1`, the activity change, positive = activation result is “inactive”.

Take `COc1ccc(Cn2c(C(=O)O)c(CNCc3cccc(OC)c3)c3ccc(C)cc32)cc1`: the activity change, positive = activation entry is “inactive”.

Turning to `Cc1ccc(NC(=O)CSc2nc3c([nH]c4ccccc43)c(=O)n2-c2ccccc2)cc1Cl`, the activity change, positive = activation entry was “inactive”.

`CCOc1ccc(-c2cc3c(=O)n(CC(=O)NCc4ccc(OC)cc4)ccn3n2)cc1`: the Potency was 447 nM (active).

For `CCOC(=O)c1cccc(NS(=O)(=O)c2cn(C)c(C)n2)c1`, the activity change, positive = activation entry is “inactive”.

`COC(=O)c1cccc(Cn2nnc3sc4c(c3c2=O)CCC(C(C)(C)C)C4)c1` (configuration not stated): the activity change, positive = activation result is “inactive”.

As for `CCCCOc1ccc(C(=O)Nc2cccc(-c3nc4ccccc4o3)c2C)cc1`, the activity change, positive = activation entry is “inactive”.

Consider `CCOc1ccc(/C=C(\C#N)c2nc3ccccc3c(=O)[nH]2)cc1OC`, for which the activity change, positive = activation entry is “inactive”.

With `Cc1ccc(CNC(=O)Cn2c(=O)ccc3cc(S(=O)(=O)N4CCCC4)ccc32)cc1`, the activity change, positive = activation entry was “inactive”.

On to `COc1cc2[nH]c(=O)n(Cc3ccc(C(=O)NCc4ccc(C)cc4)cc3)c(=O)c2cc1OC`, for which the activity change, positive = activation entry was “inactive”.

Turning to `CCOc1ccc(NC(=O)c2c(NCc3cccc(OC)c3OC)sc3c2CCC3)cc1`, the activity change, positive = activation entry is “inactive”.

Take `CC(=O)c1ccc(NC(=O)c2nc(-c3ccc(C)cc3)n3c2CCCCC3)cc1`: the activity change, positive = activation entry is “inactive”.

Regarding `CCSc1nnc2c(n1)OC(c1ccc(OCC(=O)O)cc1)Nc1ccccc1-2` (configuration not stated), the activity change, positive = activation entry was “inactive”.

Consider `O=C(NCc1ccc(Cl)cc1)c1ccc2c(c1)nnn2C1CCCC1`, for which the activity change, positive = activation entry is “inactive”.

As to `O=C(Nc1cc(C(F)(F)F)ccc1Cl)c1cc2nc(-c3ccc4c(c3)OCO4)cc(C(F)(F)F)n2n1`, the activity change, positive = activation result is “inactive”.

For the compound `COc1ccc(CNS(=O)(=O)c2cc3c4c(c2)CCN4C(=O)CC3)cc1`, the activity change, positive = activation result is “inactive”.

For `CCC(=O)N1c2ccccc2CC1C(=O)N1CCN(c2ccccc2F)CC1` (configuration not stated), the activity change, positive = activation entry is “inactive”.

On to `Cc1nc(SCC(=O)Nc2ccc(C(=O)O)cc2)n[nH]1`, for which the activity change, positive = activation result is “inactive”.

Regarding `Oc1ccccc1-c1nc2ccc(Cl)cn2c1Nc1ccc2c(c1)OCCO2`, the activity change, positive = activation entry is “inactive”.

Turning to `CCOc1ccccc1C(=O)NCc1ccc2c(c1)CCN2C(=O)c1ccc(F)cc1`, the activity change, positive = activation result is “inactive”.

Consider `COc1ccc(CC(=O)N2CC(=O)Nc3ccc(Br)cc3C2c2ccc(F)cc2)cc1OC` (configuration not stated), for which the activity change, positive = activation entry is “inactive”.

Consider `CCN(CC)c1ccc(NC(=O)CN2C(=O)c3cccnc3Oc3ccc(Cl)cc32)c(C)c1`, for which the activity change, positive = activation entry was “inactive”.

`COc1ccc(CNC(=O)Cn2nnc(-c3ccc(S(C)(=O)=O)cc3)n2)cc1`: the activity change, positive = activation entry was “inactive”.

With `Cc1cc(C)c(NC(=O)Cn2c(SCC(=O)NCc3ccccc3)nc3ccccc32)c(C)c1`, the activity change, positive = activation entry was “inactive”.

Take `CC[C@]12C=CCN3CC[C@@]4(c5cc([C@@]6(C(=O)OC)C[C@H]7C[C@@H](C(C)(F)F)CN(Cc8c6[nH]c6ccccc86)C7)c(OC)cc5N(C)[C@H]4[C@@](O)(C(=O)OC)[C@H]1OC(C)=O)[C@@H]32`: the activity change, positive = activation result is “inactive”.

For `CCn1cc(C(=O)N2CCN(c3cc(C)ccc3C)CC2)c(=O)c2cc(S(=O)(=O)N(C)C3CCCCC3)ccc21`, the activity change, positive = activation result was “inactive”.

Turning to `COc1cccc(-n2c(=O)c3c(C)c(C(=O)N(C)C)sc3n(CC(=O)NCCc3ccc(OC)c(OC)c3)c2=O)c1`, the activity change, positive = activation result is “inactive”.

Consider `Cc1nn(C(=O)c2c(F)cccc2F)c(C)c1S(=O)(=O)N1CCOCC1`, for which the activity change, positive = activation entry is “inactive”.

Regarding `COc1ccc(-n2c(=O)c3sc4ccccc4c3n(CC(=O)Nc3cccc(C)c3)c2=O)cc1`, the activity change, positive = activation result was “inactive”.

Regarding `COc1ccc2[nH]c3c(c2c1)CCN(C(=O)CCC1CCCC1)C3c1ccc(F)cc1` (configuration not stated), the activity change, positive = activation entry is “inactive”.

Values taken from PubChem BioAssay AID1508624 (National Center for Advancing Translational Sciences (NCATS), 2021).
